The source of these data is PubChem BioAssay (NCATS).

Molecules are shown by their SMILES. Results filed as inconclusive are left out. Activity calls are given as the source filed them. The call rests on the fitted dose curve; in most records, active means well fitted curve in the direction sought with a large enough effect; inconclusive means small, poorly fitted or top-dose-only effect, or another doubt; inactive means no such curve, though single readings can be large; an effect the other way counts as inactive or inconclusive.

The target of assay [1] is Glutaminase kidney isoform, mitochondrial (Homo sapiens) (UniProt O94925). Description: qHTS for Inhibitors of Glutaminase (GLS): LOPAC Validation (AID 624146). Further: nearly all actives have a fitted effect of over 60% in size. Further: potency means the concentration at half of the fitted maximal effect. The method, boiled down:
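Compounds were pin-transferred onto hKGA, after which L-glutamine (1 mM solution) and a detection mix of glutamate oxidase, HRP and Amplex Red were added. Initial and 30 min RT fluorescence reads were collected.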
On the technique in general: qHTS replaces the single test concentration by a dilution series.

The nature of assay [2]: qHTS of Trypanosoma Brucei Inhibitors: LOPAC Validation (AID 624147). The method, boiled down:
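Readout: single end-point luminescence (Kinase-Glo Plus, 10 min). Reaction conditions were TbPYK/substrate plus 130 uM ADP, 45 min at RT, pH 7.2 TEA buffer. No-enzyme wells served as controls, and data were normalized before concentration-response fitting.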

Assay [3] has as its target Glucagon-like peptide 1 receptor (Homo sapiens) (UniProt P43220). Description: qHTS of GLP-1 Receptor Agonists: LOPAC Validation (AID 624148).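 Further: luminescence from a luciferase reporter switched on by cAMP; higher luminescence signal means agonism.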 An outline of the steps: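 Agonism scored as increased luciferase luminescence driven by cAMP in HEK293 clones carrying GLP-1R. Cells settled 12 hours, received compound for 4-6 hr at 37 deg C, 5% CO2, and were read after 12 min detection reagent at RT.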

Assay [4] is described as follows: qHTS of Nrf2 Activators: LOPAC Validation (AID 624149). The method, boiled down:
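AREc32_Fluc cells, 1000/well in OPTI-MEM with 5% FBS, grown overnight, then exposed to compounds for 24 hr at 37 deg C, 5% CO2. ARE-driven firefly luciferase read by Steady-Glo luminescence after 30 min at RT.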

A short description of assay [5]: HTS Assay for Allosteric Antagonists of the Human D2 Dopamine Receptor: Hit Validation in HTRF (AID 624455).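 Further: stable D1 dopamine receptor cell line scored for blocking the D1 response.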 The method, boiled down:
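Hit validation in cells stably expressing the D1 dopamine receptor, run in HTRF format. Compounds were tested for their ability to inhibit the D1-mediated response.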
For orientation: TR-FRET usually uses a lanthanide donor and a delayed reading to cut background.

Sequence of Glucagon-like peptide 1 receptor (Homo sapiens) (P43220 whole entry, looked up): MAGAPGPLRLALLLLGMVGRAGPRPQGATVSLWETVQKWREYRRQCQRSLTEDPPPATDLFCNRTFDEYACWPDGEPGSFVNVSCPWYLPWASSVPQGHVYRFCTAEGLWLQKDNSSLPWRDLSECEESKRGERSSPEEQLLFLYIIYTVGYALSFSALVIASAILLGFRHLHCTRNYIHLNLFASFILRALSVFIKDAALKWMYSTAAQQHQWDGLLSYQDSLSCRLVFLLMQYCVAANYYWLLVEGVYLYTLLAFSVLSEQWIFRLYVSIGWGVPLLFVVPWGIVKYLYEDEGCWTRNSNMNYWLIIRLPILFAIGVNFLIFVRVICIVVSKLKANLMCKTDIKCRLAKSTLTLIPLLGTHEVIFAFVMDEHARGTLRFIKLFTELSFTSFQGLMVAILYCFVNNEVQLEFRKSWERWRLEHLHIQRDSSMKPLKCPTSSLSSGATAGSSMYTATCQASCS
Sequence of Glutaminase kidney isoform, mitochondrial (Homo sapiens) (O94925 whole entry, looked up, canonical isoform): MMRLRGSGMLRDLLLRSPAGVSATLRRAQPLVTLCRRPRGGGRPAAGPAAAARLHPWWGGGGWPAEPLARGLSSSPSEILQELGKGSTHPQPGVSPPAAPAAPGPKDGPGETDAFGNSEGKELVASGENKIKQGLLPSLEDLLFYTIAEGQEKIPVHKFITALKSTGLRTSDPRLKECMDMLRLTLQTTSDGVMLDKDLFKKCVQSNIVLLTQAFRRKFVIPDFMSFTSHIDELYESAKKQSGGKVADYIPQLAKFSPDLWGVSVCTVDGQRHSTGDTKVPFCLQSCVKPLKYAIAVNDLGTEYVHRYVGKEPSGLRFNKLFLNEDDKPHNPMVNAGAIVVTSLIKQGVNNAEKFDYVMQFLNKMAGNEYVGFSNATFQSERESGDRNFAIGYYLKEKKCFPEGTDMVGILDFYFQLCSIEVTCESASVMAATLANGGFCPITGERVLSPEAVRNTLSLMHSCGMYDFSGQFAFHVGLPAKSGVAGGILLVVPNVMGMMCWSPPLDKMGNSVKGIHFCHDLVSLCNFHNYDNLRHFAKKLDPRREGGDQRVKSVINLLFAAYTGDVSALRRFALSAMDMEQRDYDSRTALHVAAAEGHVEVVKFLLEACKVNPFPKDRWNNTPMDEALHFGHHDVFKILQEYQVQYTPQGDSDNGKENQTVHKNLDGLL

With `Ic1ccccc1CNC1C2CCN(CC2)C1C(c1ccccc1)c1ccccc1` (stereo not given), the Potency entry in assay [1], in assay [2], in assay [4] and in assay [5] was “inactive” throughout. Further, the compound was called inactive in assay [3].

As to `COC(=O)N1CCN(C(=O)Cc2ccc(Cl)c(Cl)c2)C(CN2CCCC2)C1` (stereo not given), the Potency entry in assay [1], in assay [2], in assay [4] and in assay [5] was “inactive” throughout. Also, the result in assay [3] was inactive.

With `CNc1ccc2oc(C[C@H]3O[C@@]4(CC[C@H]3C)O[C@H]([C@H](C)C(=O)c3ccc[nH]3)[C@H](C)C[C@H]4C)nc2c1C(=O)O`, the Potency in assay [1] is 3.55 µM (active). The Potency entry in assay [2], in assay [4] and in assay [5] was “inactive” each time. In addition, the call in assay [3] was inactive.

With `OCc1cnc[nH]1`, the Potency result in assay [1], in assay [2], in assay [4] and in assay [5] was “inactive” throughout. In assay [3], the compound was called inactive.

`NCCc1c[nH]c2ccc(C(N)=O)cc12`: the Potency entry in assay [1], in assay [2], in assay [4] and in assay [5] was “inactive” each time. Moreover, the result in assay [3] was inactive.

`C=CCN1CC[C@]23c4c5ccc(O)c4O[C@@H]2/C(=N/N=C2\CC[C@@]4(O)C6Cc7ccc(O)c8c7[C@@]4(CCN6CC=C)[C@@H]2O8)CC[C@@]3(O)C1C5`: the Potency in assay [1] is 2 µM (active). Besides, the Potency result in assay [2], in assay [4] and in assay [5] was “inactive” throughout. The result in assay [3] was inactive.

Consider `C[N+]1(C)CCN(c2ccccc2)CC1`, for which the Potency entry in assay [1], in assay [2], in assay [4] and in assay [5] was “inactive” throughout. Besides, in assay [3], the call was inactive.

`NC(=O)c1cc(N2CC2)c([N+](=O)[O-])cc1[N+](=O)[O-]`: the Potency entry in assay [1], in assay [2], in assay [4] and in assay [5] was “inactive” in each case. Also, the call in assay [3] was inactive.

Turning to `Clc1ccc(N2CC3CCC(C2)N3)nn1`, the Potency entry in assay [1], in assay [2], in assay [4] and in assay [5] was “inactive” in each case. Also, the outcome in assay [3] was inactive.

For `N=C(N)c1ccc(CS(=O)(=O)F)cc1`, the Potency result in assay [1], in assay [2], in assay [4] and in assay [5] was “inactive” in each case. In addition, in assay [3], the call was inactive.

As to `CCNC(=O)[C@H]1O[C@@H](n2cnc3c(N)ncnc32)[C@H](O)[C@@H]1O`, the Potency entry in assay [1], in assay [2], in assay [4] and in assay [5] was “inactive” each time. Besides, the result in assay [3] was inactive.

In the case of `N[C@@H](Cn1ccc(=O)[nH]c1=O)C(=O)O`, the Potency entry in assay [1], in assay [2], in assay [4] and in assay [5] was “inactive” throughout. The call in assay [3] was inactive.

Regarding `COc1ccc2c(c1)/C(=C/c1cnc[nH]1)C(=O)N2`, the Potency entry in assay [1], in assay [2], in assay [4] and in assay [5] was “inactive” in each case. Moreover, in assay [3], the call was inactive.

As for `CN1C2CCC1CC(OC(c1ccccc1)c1ccccc1N)C2` (stereo not given), the Potency entry in assay [1], in assay [2], in assay [4] and in assay [5] was “inactive” each time. The result in assay [3] was inactive.

With `CCCCCCC(C)(C)c1ccc([C@@H]2C[C@H](O)CC[C@H]2CCCO)c(O)c1`, the Potency result in assay [1], in assay [2], in assay [4] and in assay [5] was “inactive” throughout. Besides, the call in assay [3] was inactive.

`CCCn1c(C)c(C(=O)c2ccc3ccccc3c2)c2ccccc21`: the Potency result in assay [1], in assay [2], in assay [4] and in assay [5] was “inactive” in each case. Also, the compound was called inactive in assay [3].

With `CCN(CCCl)Cc1ccccc1Br`, the Potency entry in assay [1], in assay [2], in assay [4] and in assay [5] was “inactive” throughout. Moreover, in assay [3], the compound was called inactive.

Turning to `NC(CCCCCP(=O)(O)O)C(=O)O` (stereo not given), the Potency result in assay [1], in assay [2], in assay [4] and in assay [5] was “inactive” throughout. Further, the call in assay [3] was inactive.

Regarding `COc1ccc(CNC(=O)/C=C/c2ccc3[nH]cc(CCN(C)C)c3c2)cc1`, the Potency result in assay [1], in assay [2], in assay [4] and in assay [5] was “inactive” throughout. Moreover, the result in assay [3] was inactive.

In the case of `NCC(CP(=O)(O)O)c1ccc(Cl)cc1` (stereo not given), the Potency result in assay [1], in assay [2], in assay [4] and in assay [5] was “inactive” in each case. The compound was classed as inactive in assay [3].

As to `CC(C)NP(=O)(NC(C)C)OP(=O)(NC(C)C)NC(C)C`, the Potency entry in assay [1], in assay [2], in assay [4] and in assay [5] was “inactive” throughout. Also, the compound was called inactive in assay [3].

Regarding `NC(C(=O)O)c1cc(=O)[nH]o1` (stereo not given), the Potency entry in assay [1], in assay [2], in assay [4] and in assay [5] was “inactive” each time. Further, the call in assay [3] was inactive.

Regarding `C[N+]1(C)CCc2cc3c(cc2[C@H]1[C@@H]1OC(=O)c2c1ccc1c2OCO1)OCO3`, the Potency entry in assay [1], in assay [2], in assay [4] and in assay [5] was “inactive” in each case. Also, the outcome in assay [3] was inactive.

On to `Cc1cc([C@@H]2CCCN2C)on1`, for which the Potency result in assay [1], in assay [2], in assay [4] and in assay [5] was “inactive” throughout. Further, in assay [3], the compound was classed as inactive.

Consider `N[C@@]1(C(=O)O)CC[C@@H](C(=O)O)C1`, for which the Potency result in assay [1], in assay [2], in assay [4] and in assay [5] was “inactive” each time. In assay [3], the result was inactive.

Take `CN1CC[C@@]2(C)c3cc(O)ccc3N(C)C12` (stereo not given in full): the Potency in assay [1] is 10 µM (active). The Potency entry in assay [2], in assay [4] and in assay [5] was “inactive” throughout. The outcome in assay [3] was inactive.
